SENP7 inh: SENP7 protease inhibitors, primary screen, biochemical, luminescence, uHTS; Sentrin-specific protease 7 (Homo sapiens), Q9BQF6; recombinant SENP7, Z-RLRGG-aminoluciferin luminescence, 40 min; inhibition, % at 5 µM; 330,000 tested, 1.5% active; AID 434973, 2010;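 active means inhibition above about 50% at the single test dose, limit read from the data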;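 further: plate controls were DMSO with enzyme for no effect and no enzyme buffer wells for full effect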
Target sequence (Q9BQF6 706-1050 limits assumed): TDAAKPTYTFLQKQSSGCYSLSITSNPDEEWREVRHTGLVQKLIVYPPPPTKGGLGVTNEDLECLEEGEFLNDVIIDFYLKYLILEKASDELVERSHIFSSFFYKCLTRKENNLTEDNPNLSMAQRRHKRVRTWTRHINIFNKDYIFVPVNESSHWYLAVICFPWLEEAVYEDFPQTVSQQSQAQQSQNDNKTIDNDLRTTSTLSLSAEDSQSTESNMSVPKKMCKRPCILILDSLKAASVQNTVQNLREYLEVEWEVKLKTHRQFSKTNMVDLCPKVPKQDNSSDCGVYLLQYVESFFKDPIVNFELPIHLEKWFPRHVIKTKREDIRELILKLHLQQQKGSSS
C8 TRAIL sens: viability loss with TRAIL in NB7+C8 cells, primary screen, TRAIL sensitizer project, cell-based, ATPlite luminescence; 360,000 tested, 1% active; inhibition (viability loss, TRAIL sensitization), % at 10 µM;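 active means compounds causing at least 50% loss of cell viability in the single-dose screen, relative to plate controls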
SENP8 block-1: SENP8 protease inhibitors, primary screen, biochemical, luminescence; Sentrin-specific protease 8 (Homo sapiens), Q96LD8; purified SENP8, Z-RLRGG-aminoluciferin cleavage; inhibition, % at 10 µM; 330,000 tested, 1.2% active; in the data active means inhibition above about 50%
Target sequence (Q96LD8 whole entry, looked up): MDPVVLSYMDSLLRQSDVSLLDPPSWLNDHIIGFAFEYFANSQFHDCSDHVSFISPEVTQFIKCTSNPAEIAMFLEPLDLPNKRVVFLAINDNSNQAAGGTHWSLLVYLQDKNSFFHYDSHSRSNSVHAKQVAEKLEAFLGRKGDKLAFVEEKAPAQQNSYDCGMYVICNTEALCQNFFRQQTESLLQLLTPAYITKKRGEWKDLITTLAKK
SENP6 inh: SENP6 protease inhibitors, primary screen, biochemical, luminescence, uHTS | AID 2599, 2010 | Sentrin-specific protease 6 (Homo sapiens), Q9GZR1 | inhibition, % at 10 µM | 330,000 tested, 1.8% active | Recombinant SENP6 catalytic domain, aminoluciferin luminescence;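 active means inhibition above about 50% at the single tested dose, limit read from the data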;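 further: plate controls were DMSO wells with enzyme for no effect and DMSO wells lacking enzyme for full effect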
PPC-1+TRAIL kill: compounds killing PPC-1 cancer cells with TRAIL present, primary screen, TRAIL potentiator project, ATPLite luminescence, uHTS; PPC-1 cells + TRAIL, ATPLite viability luminescence; 220,000 tested, 0.41% active; cell killing (% activity), % at 4 µM or 5 µM;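 active means cell killing above 50% in the first pass at 4 µM, then a duplicate retest at 5 µM averaging 50% or more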;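 further: plate controls were cells with TRAIL plus DMSO for no effect and medium-only wells lacking cells for full effect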
SENP8 block-2: human SENP8 protease inhibitors, primary screen, biochemical, fluorescence, Nedd8 protein substrate, uHTS; Sentrin-specific protease 8 (Homo sapiens), Q96LD8; recombinant SENP8; inhibition, % at 20 µM; 360,000 tested, 0.64% active; in the data active means inhibition mostly above about 40%, no sharp cut-off; inactive means mostly below about 27%
SENP8 inh conf: human SENP8 protease inhibitors, confirmation, biochemical, Nedd8 protein substrate, single concentration; purified SENP8, Nedd8-AMC/pro-Nedd8 cleavage fluorescence, 30 min; shares compounds with SENP8 block-2; inhibition, % at 25 µM; AID 624319, 2012; 1,400 tested, 15% active; in the data active means inhibition mostly above about 39%, no sharp cut-off; inactive means mostly below about 34%
* hit, by the source's call; / = no result shown. An excerpt weighted towards active compounds, which were near 3% of everything screened.

SMILES	SENP7 inh	C8 TRAIL sens	SENP8 block-1	SENP6 inh	PPC-1+TRAIL kill	SENP8 block-2	SENP8 inh conf
O=C(O)CCCCCCCCCCCc1ccccc1	-2	0	41	34	4	56*	3
Cc1cc(C(=O)N/N=C/c2ccc([N+](=O)[O-])s2)c2ccccc2n1	0	26	8	32	/	46*	28
COc1cc2c(cc1OC)C(=O)N(C)CC2	5	1	-1	3	11	42*	3
CCOCCCNC(=O)Cn1cnc2c(cnn2-c2ccc(C)c(C)c2)c1=O	0	3	-5	-2	/	9	/
CCOc1cc(/C=C2\N=C(SC)SC2=O)cc([N+](=O)[O-])c1OC(C)=O	-8	-7	10	16	-21	45*	9
CC(=O)/C(=N/Nc1ccccc1[N+](=O)[O-])N1CCCc2ccccc21	8	12	4	0	0	41*	27
O=C(c1ncn(Cc2ccccc2)c1C(=O)N1CCc2ccccc2C1)N1CCc2ccccc2C1	-1	4	-8	-8	/	52*	58*
Fc1cccc(-c2csc(-c3ccno3)n2)c1	14	4	5	23	-7	20	/
COc1ccc2c(c1OC)C(=O)N(c1nccs1)C2	-8	10	-16	-50	5	-101	/
CCn1c2ccc(C)cc2c2nnc(NN)nc21	8	9	0	4	10	69*	21
CC(C(=O)N1CCN=C1c1ccccc1)N1C(=O)c2ccccc2C1=O (stereo not drawn)	13	2	-5	-6	-8	15	/
CCCCn1c(SCC(=O)Nc2cc(C(F)(F)F)cc(C(F)(F)F)c2)nnc1C(CC)N(C)C (stereo not drawn)	1	-3	-4	-3	-3	21	/
COc1cccc(-c2nnc(NC(=O)c3cccs3)s2)c1	8	28	7	32	40	-406	/
COc1ccccc1OCCCn1c(=O)oc2ccc(C)cc21	-10	-16	-5	-18	3	41*	28
Cc1cccc(C)c1-n1nnnc1C1c2ccccc2C(=O)N1CCc1ccc(O)cc1 (stereo not drawn)	/	1	/	/	/	19	/
COc1cccc(CN(C)C(=O)c2ccc(Oc3ccccc3)cc2)c1OC	4	2	2	-5	/	9	/
Cc1ccc2c(=O)n3c(nc2c1)C(CC(C)C)NC(=O)c1cccnc1-3 (stereo not drawn)	/	-6	/	/	/	0	/
CN1CCC(=NNC(=O)C(=O)NC2CCCC2)CC1	7	-5	4	2	9	40*	5
Cc1ccc(-n2c(-c3ccccc3)c[n+]3c2CCC3)cc1	8	37	3	11	21	9	/
O=C(CN1CCc2ccccc2C1)N1CCN(S(=O)(=O)c2ccccc2)CC1	0	-11	5	0	6	46*	6
COc1cc(NC(C)=O)c2ncccc2c1[N+](=O)[O-]	2	9	-12	-1	22	48*	8
O=C(O)CCC1OC(=O)C(O)=C1c1ccccc1 (stereo not drawn)	5	-3	-3	-3	13	40*	7
Cc1nc(C)c(N)c(=O)[nH]1	3	0	4	3	7	12	/
CCN(CC)CCCOC(=O)C(c1ccccc1)c1ccccc1	3	8	4	-14	39	62*	18
Nc1ncnc2nc(SCC(=O)Nc3ccccc3F)[nH]c12	2	2	3	8	/	-9	/
SMILES	SENP7 inh	C8 TRAIL sens	SENP8 block-1	SENP6 inh	PPC-1+TRAIL kill	SENP8 block-2	SENP8 inh conf
O=C(Cn1nnc2ccccc21)NNC(=O)c1ccccc1	-5	8	5	-8	-6	20	/
COCCNC(=S)N/N=C/c1ccc([N+](=O)[O-])cc1	-3	1	-7	-21	17	43*	23
Cc1cc(=S)[nH]c2c(C)cccc12	0	-3	-10	-4	-9	40*	13
CCOC(=O)c1nc(NNC(=O)c2ccc([N+](=O)[O-])cc2)sc1C	5	40	-2	20	/	41*	2
COc1cccc(NC(=O)c2cc(CN3C(=O)c4ccccc4C3=O)ccc2OC)c1	3	-5	3	-23	13	8	/
O=C1CC(N(O)c2ccccc2)C(=O)N1c1cc(Cl)cc(Cl)c1 (stereo not drawn)	-1	1	-11	-6	-15	44*	17
COc1ccc(C2CC3(CC(C)(C)NC(SC)=N3)Oc3cc(O)cc(C)c32)cc1 (stereo not drawn)	4	3	-10	6	20	44*	9
COc1ccc(NC(=O)CN(C)S(=O)(=O)c2cnc[nH]2)cc1OC	3	0	3	-7	/	-2	/
COc1ccc(C(C)=O)cc1CN1C(=O)C(C)ON=C1c1cccc(C(F)(F)F)c1 (stereo not drawn)	/	-14	/	/	/	9	/
CC1CCN(c2cc(N3CCOCC3)c([N+](=O)[O-])cc2F)CC1	1	-8	0	-24	26	41*	23
CC(C)(C)C(=O)NCCCc1nc2ccccc2n1CCCOc1ccc(Cl)cc1	6	4	-2	-14	16	41*	25
COc1cc(OC)cc(C(=O)NC(=S)Nc2ccc(N3CCCC3)cc2)c1	-2	4	-3	3	-6	43*	28
CCc1ccc(N(CC(=O)NCCc2ccccc2)C(=O)CCC(=O)Nc2ccccn2)cc1	-11	4	3	-7	/	8	/
Cc1cc(Oc2cccc3c2S(=O)(=O)N(C2CCCC2)CC(COCc2ccccc2)O3)cc(C)c1C (stereo not drawn)	/	-1	/	/	/	8	/
CCCN(C(=O)Cc1ccc(S(=O)(=O)N2CCOCC2)s1)c1c(N)n(Cc2ccccc2)c(=O)[nH]c1=O	-8	-13	12	-5	/	-98	/
O=C(N/N=C/c1cc([N+](=O)[O-])ccc1Cl)c1cc(-c2ccccc2)nc2ccccc12	-4	4	-4	-21	-2	41*	-5

Screening results from PubChem.
